Potency and viability (% of control) data for 40 compounds are collected here from PubChem BioAssay (NCATS).

Results filed as inconclusive are left out. Activity calls are given as the source filed them. Calls come from the whole dose curve; as a rule, active = well fitted inhibition curve with a large enough effect; inconclusive = small, poorly fitted or top-dose-only effect; inactive = no such curve, though single readings can be large or run the other way.
Potency is the fitted concentration of half-maximal effect.

This experiment in a line: BET inhibitor-based combinations targeting novel dependencies in MECOM-rearranged (r) AML: OCI-AML3 cell line (AID 2202232). Note: nearly all actives have a fitted effect of over 35% in size. The conditions noted are these: CellTiter-Glo luminescence, 48 h; Potency: OCI-AML3 viability; series mostly up to 46 µM. The source says: Ecotropic viral insertion site 1 (EVI1) is located on chromosome 3q26.2 as part of the MECOM (MDS and EVI1 complex) locus. Under normal hematopoiesis, EVI1 is a regulator of hematopoietic stem cell maintenance and self-renewal and EVI1 levels decrease as the cells differentiate. In approximately 5-10% of de novo acute myeloid leukemia (AML) EVI1 is aberrantly expressed, including Chromosomal inv(3)(q21;q26.2) or t(3;3)(q21;q26.2) alterations (MECOM-r) that account for about 50% of AML with EVI1 overexpression 31. AMLs with high levels of EVI1 have a poor prognosis and an overall survival time averaging between 10-14 months. EVI1 overexpression confers resistance in leukemia cells, highlighting the need to develop new targeted therapies for EVI1 overexpressing AMLs.
Here, we performed an unbiased chemical drug screening by evaluating the single agent activity of a collection of 2,480 oncology-focused, approved and investigational drugs (NCATS Mechanism Interrogation Plates, MIPE v5.0) against a panel of seven AML cell lines. These included four MECOM-r cell-lines (AML-191, AML-194, UCSD-AML1 and HNT-34) and three non-MECOM-r AMLs (MV4-11, OCI-AML3 and SET-2). Exploiting the mechanistic redundancy built in the library, we identified target-level sensitivities in MECOM-r AML cells and relative activity as compared to other AML subtypes.
A collection of 2480 mechanistically annotated dugs (MIPE v5.0) was used to screen four 3q26.2 rearranged AML cell lines and three non-3q26.2 rearranged AML cell lines. This library purposely exploits redundancy by including multiple inhibitors of key onco-targets, while simultaneously encompassing mechanistic diversity, targeting more than 800 distinct mechanisms of action. Briefly, cells were seeded in 5 uL of growth media using a Multidrop Combi dispenser into 1536 well white polystyrene tissue culture treated plates (Corning) at a density of 500cells/well. For each cell-line, for each of the 2480 drugs in MIPE v5.0 library, an 11-point dose curve was generated via a 1536 pin-tool. Plates were incubated for 48 hr at standard incubator conditions, covered by a stainless steel gasketed lid to prevent evaporation. Cell viability was determined by luminescence based, Cell Titer Glo assay (Promega). In detail, 3 uL of Cell Titer Glo were added to each well and plates were incubated at room temperature for 15 min with a stainless-steel lid in place. Luminescence readings were taken using a Viewlux (PerkinElmer) with a 2 s exposure time per plate. Compound dose-response curves were normalized to DMSO and empty well controls on each plate. Quantitative drug activity data from dose-response curves was determined utilizing area Under the Curve (AUC) and Z-transformed AUC (Z-AUC, a mean-centering transformation applied to each individual cell-line screened).
In general terms: ATP-based viability assays read luminescence as a measure of living cells.
On to `CC1(C)O[C@@H]2C[C@H]3[C@@H]4C[C@H](F)C5=CC(=O)C=C[C@]5(C)[C@H]4[C@@H](O)C[C@]3(C)[C@]2(C(=O)CO)O1`, for which the Potency entry was “inactive”. The same measure, in the same setting: the value for `Nc1nc(F)nc2c1ncn2C1OC(COP(=O)(O)O)C(O)C1O` (stereo not given) was 18.6 µM (active). On the same count and under the same terms, next, `CC(=O)O[C@@]12CO[C@@H]1C[C@H](O)[C@@]1(C)C(=O)[C@H](O)C3=C(C)[C@@H](OC(=O)[C@H](O)[C@@H](NC(=O)OC(C)(C)C)c4ccccc4)C[C@@](O)([C@@H](OC(=O)c4ccccc4)[C@H]21)C3(C)C`: 0.0033 µM (active); `CC(=O)[C@]1(N)Cc2c(O)c3c(c(O)c2[C@@H](O[C@H]2C[C@H](O)[C@H](O)CO2)C1)C(=O)c1ccccc1C3=O`: 8.33 µM (active). Regarding `CC(C)c1cnn2c(NCc3ccccc3)cc(NCCCCCCN)nc12`, the Potency is 23.5 µM (active). Regarding `c1ccc2[nH]c(-c3cscn3)nc2c1`, the Potency result is “inactive”. With `C=CCNC1=C2C[C@@H](C)C[C@H](OC)[C@H](O)[C@@H](C)/C=C(\C)[C@H](OC(N)=O)[C@@H](OC)/C=C\C=C(/C)C(=O)NC(=CC1=O)C2=O`, the Potency was 10.5 µM (active).

`Cc1ncc(NC(=O)c2cccc(C(F)(F)F)c2)cc1-c1cnc(OC2CCOCC2)c(N2CCOCC2)c1`: the Potency is 0.0833 µM (active). `CN(C)c1ccc(Nc2nc(N)n(C(=O)c3c(F)cccc3F)n2)cc1`: the Potency was 23.5 µM (active). As for `CCCNC(=O)c1cn2ncnc(Nc3cc(C(=O)NC4CC4)ccc3C)c2c1C`, the Potency result was “inactive”. The same measure, in the same setting: the value for `CO[C@H]1/C=C/O[C@@]2(C)Oc3c(C)c(O)c4c(O)c(c5c(c4c3C2=O)=NC2(CCN(CC(C)C)CC2)N=5)NC(=O)/C(C)=C/C=C/[C@H](C)[C@H](O)[C@@H](C)[C@@H](O)[C@@H](C)[C@H](OC(C)=O)[C@@H]1C` was 16.6 µM (active); that for `COCCNCCCn1c(C(=O)CF)c(-c2ccc(C)cc2)c2c(N)ncnc21` was 0.059 µM (active).

Consider `O=C(C[C@@H]1C/C=C\CCC(=O)O[C@H](c2ccccc2)CNC1=O)NCc1ccc(Cl)cc1`, for which the Potency entry was “inactive”. As for `Cc1c(NC(=O)c2cc(C(N)=O)nc3cc(F)ccc23)c(C(F)(F)F)nn1Cc1ccc(C(C)(C)C)cc1`, the Potency was 23.5 µM (active). The same measure, in the same setting: the value for `CC(/C=C1\SC(=S)N(CC(=O)O)C1=O)=C\c1ccccc1` was “inactive”; that for `Clc1cccc(-c2ccc(-c3nnc(CCCc4ccc5cccnc5n4)o3)cc2)c1` was “inactive”. On to `C=C1CC[C@@H]2[C@](C)(CO)[C@H](O)CC[C@@]2(C)[C@@H]1C/C=C1/C(=O)OC[C@H]1O`, for which the Potency was 3.72 µM (active).

In the case of `C[C@H]1C[C@@H](n2c(Nc3ccc(OC(F)(F)F)cc3)nc3cc(CCC(=O)O)ccc32)CC(C)(C)C1`, the Potency was 20.9 µM (active). As for `COc1cc2c(cc1OC)CN(CCc1ccc(-n3nnc(-c4cc(OC)c(OC)cc4NC(=O)c4cc(=O)c5ccccc5o4)n3)cc1)CC2`, the viability (% of control) was 94.2% [at 0.315 µM] (inactive). In the case of `COc1cccc2c1C(=O)c1c(O)c3c(c(O)c1C2=O)C[C@@](O)(C(C)=O)C[C@@H]3O[C@H]1C[C@H](N)[C@H](O)[C@H](C)O1`, the Potency was 0.0934 µM (active). Turning to `CN(C)C[C@@H]1CCn2cc(c3ccccc32)C2=C(C(=O)NC2=O)c2cn(c3ccccc23)CCO1`, the Potency was 20.9 µM (active). On to `C[C@@H]1CC(=O)Nc2cccc(-c3ccc4c(c3)c(-c3cnn(C)c3)nn4C)c2N1`, for which the Potency is 6.61 µM (active). The same measure, in the same setting: the value for `C[C@H]1C[C@H]2[C@@H]3CCC4=CC(=O)C=C[C@]4(C)[C@H]3C(=O)C[C@]2(C)[C@@]1(O)C(=O)CO` was “inactive”; that for `Cc1[nH]nc2ncc(C(=O)N3CCC[C@H]3c3ccc(Cl)cc3)cc12` was “inactive”. On to `COc1cc2c(NC3CCN(C)CC3)nc(N3CCCN(C)CC3)nc2cc1OCCCN(C)C`, for which the Potency result was “inactive”. For `COc1ccc(CNC(=O)c2cc(-c3cncc(Cl)c3)cnc2-c2ccccn2)nc1OC`, the Potency entry was “inactive”. Take `C=CC(=O)N1CCC(CNc2ncnc(N)c2-c2ccc(Oc3ccccc3)cc2)CC1`: the Potency was 16.6 µM (active).

Consider `CC1=NN(c2ccc(C(=O)O)cc2)C(=O)/C1=C/c1ccc(-c2cc(C)c(C)cc2[N+](=O)[O-])o1`, for which the Potency is 0.235 µM (active). `CN(C)c1ccc(C(=O)NCCCCCCC(=O)NO)cc1`: the Potency was 0.833 µM (active). On the same count and under the same terms, next, `CCCNC(=O)[C@H]1O[C@@H]1C(=O)N[C@H](C(=O)N1CCC[C@H]1C(=O)OC)C(C)CC` (stereo not given in full): 2.09 µM (active). On to `CCc1ccc(N(CC(C)C)S(=O)(=O)c2ccc(OCC3CCOCC3)c(CO)c2)cc1`, for which the Potency is 14.8 µM (active). With `CN1CC(=O)N2[C@H](c3ccc4c(c3)OCO4)c3[nH]c4ccccc4c3C[C@@H]2C1=O`, the Potency result is “inactive”. The same measure, in the same setting: next, `CC(C)(CO)n1cc(C(=O)c2cncc(NC(=O)Cc3ccc(Cl)cn3)c2)c2cnc(N)nc21`: “inactive”.

As for `C=C1/C(=C\C=C2/CCC[C@]3(C)[C@@H]([C@H](C)CCCC(C)(C)O)CC[C@@H]23)C[C@@H](O)C[C@@H]1O`, the Potency is 20.9 µM (active). For the compound `COCCOC(=O)C1=C(C)NC2=C(C(=O)CC(c3ccccc3OC)C2)C1c1cccc(O)c1` (stereo not given), the Potency is 7.42 µM (active). Turning to `CCCCCCCCCCCCCCCCCCCCCCO`, the Potency entry is “inactive”. As for `CCOC(=O)C1=C(C)NC(=S)NC1c1cccc(O)c1` (stereo not given), the Potency was 20.9 µM (active). On the same count and under the same terms, the value for `NC(=O)c1ccc2nc(-c3ccc(C4(N)CCC4)cc3)c(-c3ccccc3)n2n1` was 13.2 µM (active).

On to `CC(=NNC(=O)c1cccc(S(=O)(=O)N2CCOCC2)c1)c1cc(Cl)ccc1O`, for which the Potency is 5.25 µM (active).

On to `O=C(/C=C/c1ccc2ccc(C(F)(F)F)cc2n1)c1ccncc1`, for which the Potency was 1.86 µM (active).
